Hits are enriched below; roughly 19% of the tested compounds scored in any of these assays.
DT40 TDP1 no CPT – qHTS for Inhibitors of human tyrosyl-DNA phosphodiesterase 1 (TDP1): qHTS in cells in absence of CPT. Potency, µM (top dose mostly 46.2 µM), inactives show at the top dose activity change, negative = growth inhibition, hits mostly inhibitors. DT40 Tdp1-/- hTDP1 cells, no CPT, ATP luminescence, 48 h. 15% of 420,000 active; note: potency is the fitted concentration of half-maximal effect; nearly all actives have a fitted effect of over 55% in size
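Chicken DT40 Tdp1-/- cells stably complemented with human TDP1 were seeded at 400 cells/well with DMSO in place of 20 nM camptothecin. After compound pinning, cells grew at least 48 hr at 37 °C; viability read by CellTiter-Glo luminescence.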
HT1080 IDH1KD tx – toxicity to HT-1080 IDH1 knockdown cells (counter line); HT-1080 IDH1 knockdown viability, ATP luminescence, 48 h; Potency, µM (top dose mostly 46.1 µM), without a hit: at the highest dose activity, negative = toxicity, usual class: cytotoxic; 2% of 360,000 active;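 note: potency is the fitted concentration of half-maximal effect; 0% = DMSO wells and -100% = cell-free medium wells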
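Cytotoxicity counter-line: IDH1KD HT-1080, 48 h, CellTiter-Glo. Curves classed by r2, magnitude and activity.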
DT40 TDP1 CPT – DT40-hTDP1 cell growth loss with CPT; AID 686979; chicken DT40 Tdp1-/-;hTDP1 cells + 20 nM CPT, ATP luminescence, 48 h; 12% of 420,000 active; Potency, µM (series often up to 46.2 µM), inactives show top-dose activity change, negative = growth inhibition, hits mostly inhibitors; note: potency is the fitted concentration of half-maximal effect; nearly all actives have a fitted effect of over 55% in size
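Chicken DT40 Tdp1-/- cells complemented with human TDP1, 400 cells/well, exposed to compounds plus 20 nM camptothecin for at least 48 h at 37 C; viability read as ATP content by CellTiter-Glo luminescence.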
HT1080-NT tox – kills 2HG-producing HT-1080-NT fibrosarcoma cells | AID 686970 | 1.6% of 360,000 active | HT-1080-NT fibrosarcoma viability, CellTiter-Glo ATP luminescence, 48 h | Potency, µM (doses to about 46.1 µM), without a hit: at the highest dose activity, negative = less viability, usual class: cytotoxic;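 note: NT is the 2HG producing partner of a matched IDH1 knockdown line; potency is the fitted concentration of half-maximal effect; 0% = DMSO-treated cells and -100% = media-only wells without cells; nearly all actives have a fitted effect of over 55% in size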
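Compounds were tested in concentration-response format on HT-1080-NT cells for 48 hours at 37 degrees C. Cell viability came from CellTiter-Glo luminescence; curves were classified by r2, response magnitude and activity.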
IL-1B inflam inh – inhibitors of inflammasome signaling (IL-1 beta secretion); THP-1 LPS/ATP IL-1B secretion, AlphaLISA, 16 h; active compounds read low; activity change, % at 57.5 µM; 4.7% of 360,000 active; AID 743279; in the data active = activity change below about -50%; inconclusive = mostly about -30% to -49%
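Secreted IL-1B measured by AlphaLISA bead assay after 16 h compound exposure of THP-1 cells; compounds (final up to 57.5 uM) added 1 h before LPS (250 ng/mL) and ATP (1.25 mM) stimulation; lower signal means less secretion.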
uPA generation – inhibitors of cell surface uPA generation; 0.31% of 330,000 active; AID 540303; Potency, µM (top dose mostly 38.3 µM), for inactives: top-dose activity change, negative = inhibition, actives largely listed as inhibitors; cell surface uPA generation assay, qHTS; active = well fitted inhibition curve with a large enough effect; inconclusive = small, poorly fitted or top-dose-only effect; inactive = no such curve, though single readings can be large or run the other way; tested in mouse RAW 264.7 cells; note: potency is the fitted concentration of half-maximal effect; nearly all actives have a fitted effect of over 55% in size
* marks the source's active call; other numbers are inactive results; u = inconclusive; x = no result given; [ ] = dose if it differs, or a comment. Unless noted, calls come from the whole dose curve; as a rule, active = well fitted curve in the direction sought with a large enough effect; inconclusive = small, poorly fitted or top-dose-only effect, or another doubt; inactive = no such curve, though single readings can be large; an effect the other way counts as inactive or inconclusive. Unless noted, % is set by controls: 0 for no effect and ±100 for the full control effect.

SMILES	DT40 TDP1 no CPT	HT1080 IDH1KD tx	DT40 TDP1 CPT	HT1080-NT tox	IL-1B inflam inh	uPA generation
S=C(NCc1ccc(Cl)cc1)NN1CCOCC1	-19%	4%	5%	9%	21	x
Cc1ccccc1Cn1ccc(NC(=O)CCSc2nc(-c3ccco3)cc(C(F)(F)F)n2)n1	u	-10%	-2%	-3%	1	11%
O=C(Nc1ccccc1)n1cc(-c2ccccn2)c(N2CCOCC2)n1	u	-3%	-8%	-2%	36	14%
CCOc1cccc(C(=O)N(Cc2ccco2)C2CCS(=O)(=O)C2)c1 (configuration not stated)	-1%	3%	-1%	16%	0	4%
Cc1ccccc1-c1nc(CS(=O)(=O)CC(=O)N2CCN(c3ccccc3)CC2)c(C)o1	u	x	-24%	x	x	x
Cc1nc2c(F)c(F)c(C(F)(F)F)c(F)c2[nH]1	21µM*	u	u	-26%	99	-3%
CC1CC(C)CN(C(=O)Cn2cc(C=O)c3ccccc32)C1 (configuration not stated)	13%	-8%	0%	-5%	7	4%
CC[C@@]1(O)C[C@H](O[C@H]2C[C@H](N(C)C)[C@H](O[C@H]3C[C@H](O)[C@H](O[C@H]4CCC(=O)[C@H](C)O4)[C@H](C)O3)[C@H](C)O2)c2c(cc3c(c2O)C(=O)c2c(O)cccc2C3=O)[C@H]1C(=O)OC	0.24µM*	x	0.21µM*	x	x	x
Cc1ccc(NC(=O)c2cnc(SCC(=O)c3ccccc3)n(C)c2=O)cc1	16µM*	3%	-36%	9%	8	1%
CN(C)CCCNC(=O)C[C@H]1C[C@H](C(=O)N2CCOCC2)[C@@]2(C)c3[nH]c4cc(-c5ccco5)ccc4c3CCN2C1=O	-6%	-3%	u	-11%	-21	10%
O=C(CNC(=O)c1ccc(N2CCCC2=O)cc1)Nc1ccc(F)c(F)c1F	-7%	-25%	2%	-7%	-10	0%
Clc1ccc(OCCCn2ccnc2)c(Br)c1	u	11%	u	0%	0	-1%
O=C(CCN1C(=O)/C(=C/c2ccccc2Cl)SC1=S)NN1CCOCC1	u	10%	u	0%	-20	-6%
CN(C)c1ccc(/C=C/c2nc3ccccc3c(=O)[nH]2)cc1	10µM*	u	21µM*	-23%	-7	-25%
COc1ccc(-c2sc3cc4c(cc3c2C#CC2(N)CCCCC2)OCO4)cc1	12µM*	u	8.2µM*	u	-20	-25%
Cc1ccccc1CC(=O)N1CCOCC1	19%	8%	8%	2%	26	-15%
O=c1cc(-c2ccc(F)cc2)nc(SCc2nc(-c3ccccc3Cl)no2)[nH]1	-24%	x	-30%	x	x	x
CC(=O)N1CC(=O)N=C1SCC(=O)Nc1nc(-c2ccccc2)c(-c2ccccc2)s1	13µM*	u	18µM*	u	-77*	-7%
O=C(Nc1ncn[nH]1)c1cc([N+](=O)[O-])ccc1Cl	5%	1%	5%	-10%	-18	19%
C#CCN(C[C@H]1[C@H](OC(=O)NCc2ccc(OC)c(OC)c2)[C@H](OC(=O)NCc2ccc(OC)c(OC)c2)C[C@H]2C(=O)N(c3ccccc3)C(=O)[C@@H]12)S(=O)(=O)c1ccc(C)cc1	u	-1%	-22%	-3%	-2	x
Cc1nn(Cc2ccccc2)c2c1C(c1cccnc1)C(C#N)=C(N)O2 (configuration not stated)	u	-15%	u	-17%	4	-3%
Cc1cc(C)c2nc(SCC(=O)Nc3ccccc3N3CCOCC3)c(C#N)cc2c1	u	2%	u	5%	41	-1%
O=c1[nH]cc(-c2ccc(Br)cc2)n1Cc1ccccc1	u	1%	u	-2%	2	5%
O=C(Nc1ccc(Cl)cc1)C1C2C=CC3(O2)C1C(=O)N(CCCN1CCCCC1)C3C(=O)NC1CCCCC1 (configuration not stated)	1%	6%	-19%	0%	8	1%
CCOc1ccc(-c2cc3nc(C4CCN(C(=O)OC(C)(C)C)CC4)c(C(=O)Nc4cccc(C(F)(F)F)c4)cn3n2)cc1	u	x	16µM*	x	x	x
SMILES	DT40 TDP1 no CPT	HT1080 IDH1KD tx	DT40 TDP1 CPT	HT1080-NT tox	IL-1B inflam inh	uPA generation
Cc1ccc(NC(=O)CN(c2ccc(Cl)cc2)S(=O)(=O)c2cc([N+](=O)[O-])ccc2Cl)c(C)c1	15µM*	-23%	u	u	-79*	-4%
Nc1nc(N)c(C=Nc2ccc(Br)cc2)c(Nc2ccc(Br)cc2)n1	13µM*	1%	15µM*	-1%	u	-6%
O=C(Nc1nc(-c2ccc(Cl)s2)cs1)c1ccco1	u	-8%	u	-3%	-84*	5%
COc1ccccc1N1CCN(C(=O)/C=C/c2c(Cl)nc3ccccn23)CC1	4.6µM*	6%	10µM*	6%	-61*	1%
O=C(NCCCN1CCCC1=O)C(=O)NCC1OCCCN1S(=O)(=O)c1ccccc1 (configuration not stated)	-9%	-1%	-3%	-1%	9	x
COc1ccc(S(=O)(=O)NC(=O)C2(C)CCN2C(=O)Cc2ccccc2Cl)cc1 (configuration not stated)	-1%	u	-12%	u	-24	x
CC1=NN(Cc2ccccc2)C(=O)C1C(c1ccccc1)C(C#N)C#N (configuration not stated)	26µM*	-11%	21µM*	-16%	-3	0%
COc1ccc2nc3n(c(=O)c2c1)-c1ccc(Cl)cc1C(=O)NC3Cc1ccc(O)cc1 (configuration not stated)	-11%	1%	-1%	6%	16	6%
CCc1ccc(NC(=O)C2CCCN(S(=O)(=O)c3cccnc3)C2)cc1 (configuration not stated)	u	-15%	u	u	-3	3%
COc1ccc(-c2ccnc(SCC(=O)Nc3ccccn3)n2)cc1	18µM*	-1%[9.24 µM]	u	-2%	0	-6%
CC(=O)c1cccc(CN2CCC(C(=O)Nc3ccc(-c4cccc(C)c4)cc3)CC2)c1	6.5µM*	21µM*	10µM*	u	-62*	-12%
O=C(Cc1ccccc1)Nc1sc2c(c1C(=O)Nc1ccc(Br)cc1)CCCC2	21µM*	x	12µM*	x	x	x
COC(=O)CCC(=O)N1CCC(CCC(=O)NCc2ccc(F)cc2)CC1	7%	1%	5%	7%	10	-2%
Cc1ccc(N2CCn3c2nc2c3c(=O)n(CCc3ccccc3)c(=O)n2C)cc1C	-27%	x	-9%	x	x	x

Screening data from PubChem.
